Assay [1] deals with High affinity nerve growth factor receptor (Homo sapiens) (UniProt P04629). The note with it: at 1 µM.
For assay [2], the target named is BDNF/NT-3 growth factors receptor (Homo sapiens) (UniProt Q16620). The note with it: at 0.1 µM.
Assay [3] shares this target. Particulars: at 1 µM.
In assay [4] the target is NT-3 growth factor receptor (Homo sapiens) (UniProt Q16288). Particulars: at 0.1 µM.
Assay [5] has the same target. The note with it: at 1 µM.
In assay [6] the target is T1, Tyrosine-protein kinase TXK (Homo sapiens) (UniProt P42681).
T1 sequence (whole entry): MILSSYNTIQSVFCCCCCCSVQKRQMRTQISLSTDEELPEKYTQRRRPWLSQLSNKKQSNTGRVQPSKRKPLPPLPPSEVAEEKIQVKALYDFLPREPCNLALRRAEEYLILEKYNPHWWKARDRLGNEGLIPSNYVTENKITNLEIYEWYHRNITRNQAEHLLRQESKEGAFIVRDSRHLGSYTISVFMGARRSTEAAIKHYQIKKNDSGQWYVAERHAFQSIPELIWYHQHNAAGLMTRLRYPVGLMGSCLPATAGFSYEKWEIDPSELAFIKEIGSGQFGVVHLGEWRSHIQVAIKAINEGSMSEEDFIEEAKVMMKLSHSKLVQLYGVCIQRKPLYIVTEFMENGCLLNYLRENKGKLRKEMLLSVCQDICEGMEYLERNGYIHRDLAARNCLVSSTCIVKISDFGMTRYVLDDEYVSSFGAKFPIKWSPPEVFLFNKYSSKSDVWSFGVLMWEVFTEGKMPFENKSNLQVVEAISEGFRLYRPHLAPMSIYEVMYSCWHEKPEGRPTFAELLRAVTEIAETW
The note with it: at 0.1 µM.

The target in assay [7] is T1, Tyrosine-protein kinase TXK (Homo sapiens). Particulars: at 1 µM.
Assay [8] addresses Non-receptor tyrosine-protein kinase TYK2 (Homo sapiens) (UniProt P29597). Particulars: at 0.1 µM.
Assay [9] deals with T2, Dual specificity protein kinase TTK (Homo sapiens) (UniProt P33981).
T2 sequence (whole entry): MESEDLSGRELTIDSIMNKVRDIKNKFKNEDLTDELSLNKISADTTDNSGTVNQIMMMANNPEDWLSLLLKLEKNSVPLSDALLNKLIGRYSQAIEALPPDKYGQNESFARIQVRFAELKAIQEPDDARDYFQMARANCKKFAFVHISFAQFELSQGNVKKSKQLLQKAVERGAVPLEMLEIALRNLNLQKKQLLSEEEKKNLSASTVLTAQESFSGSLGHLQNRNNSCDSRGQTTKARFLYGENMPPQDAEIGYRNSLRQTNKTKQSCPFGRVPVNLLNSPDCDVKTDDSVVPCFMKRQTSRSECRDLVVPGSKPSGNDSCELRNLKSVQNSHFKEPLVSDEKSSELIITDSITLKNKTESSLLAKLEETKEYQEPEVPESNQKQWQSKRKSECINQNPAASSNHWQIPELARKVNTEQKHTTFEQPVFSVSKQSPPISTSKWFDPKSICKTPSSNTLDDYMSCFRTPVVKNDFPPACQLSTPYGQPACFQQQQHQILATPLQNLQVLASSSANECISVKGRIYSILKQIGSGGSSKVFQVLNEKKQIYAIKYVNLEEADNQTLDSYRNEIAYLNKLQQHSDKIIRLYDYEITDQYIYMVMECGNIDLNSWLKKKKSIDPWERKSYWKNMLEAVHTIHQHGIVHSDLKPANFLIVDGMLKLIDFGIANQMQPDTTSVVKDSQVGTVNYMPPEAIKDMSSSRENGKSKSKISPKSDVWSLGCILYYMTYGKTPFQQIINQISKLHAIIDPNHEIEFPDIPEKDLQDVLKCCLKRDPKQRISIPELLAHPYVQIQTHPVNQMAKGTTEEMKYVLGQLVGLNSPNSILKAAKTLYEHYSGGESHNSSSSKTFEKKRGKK
The note with it: at 1 µM.

Assay [10] has as its target T3, Aurora kinase A (Homo sapiens) (UniProt O14965).
T3 sequence (whole entry): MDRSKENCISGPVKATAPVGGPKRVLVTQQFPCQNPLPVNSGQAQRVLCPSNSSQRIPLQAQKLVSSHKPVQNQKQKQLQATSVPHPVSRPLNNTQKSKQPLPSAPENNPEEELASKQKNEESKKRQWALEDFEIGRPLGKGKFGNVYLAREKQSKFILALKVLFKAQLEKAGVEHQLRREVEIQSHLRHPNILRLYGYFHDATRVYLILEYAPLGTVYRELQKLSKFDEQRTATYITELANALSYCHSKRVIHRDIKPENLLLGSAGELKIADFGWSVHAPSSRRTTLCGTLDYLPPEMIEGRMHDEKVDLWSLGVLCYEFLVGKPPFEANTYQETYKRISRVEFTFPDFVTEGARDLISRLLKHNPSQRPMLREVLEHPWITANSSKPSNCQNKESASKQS
The note with it: at 0.1 µM.

The target in assay [11] is T3, Aurora kinase A (Homo sapiens). Particulars: at 1 µM.
Assay [12] concerns the target Aurora kinase B (Homo sapiens) (UniProt Q96GD4). Particulars: at 0.1 µM.
For assay [13] the target is unchanged. The note with it: at 1 µM.
Assay [14] deals with T4, Aurora kinase C (Homo sapiens) (UniProt Q9UQB9).
T4 sequence (whole entry): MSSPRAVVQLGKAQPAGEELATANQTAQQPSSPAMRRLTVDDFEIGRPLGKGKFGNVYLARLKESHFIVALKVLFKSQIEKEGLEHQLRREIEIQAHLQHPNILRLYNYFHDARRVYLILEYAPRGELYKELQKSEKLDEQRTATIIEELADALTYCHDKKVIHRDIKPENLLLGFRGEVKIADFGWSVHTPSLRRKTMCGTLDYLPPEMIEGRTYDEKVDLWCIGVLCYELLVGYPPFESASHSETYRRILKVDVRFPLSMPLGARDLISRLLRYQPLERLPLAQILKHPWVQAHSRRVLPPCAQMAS
The note with it: at 0.1 µM.

Assay [15] concerns the target T4, Aurora kinase C (Homo sapiens). Particulars: at 1 µM.
Assay [16] deals with Serine/threonine-protein kinase 10 (Homo sapiens) (UniProt O94804). The note with it: at 0.1 µM.
The target is the same in assay [17]. The note with it: at 1 µM.
In assay [18] the target is T5, Mitogen-activated protein kinase kinase kinase kinase 2 (Homo sapiens) (UniProt Q12851).
T5 sequence (whole entry): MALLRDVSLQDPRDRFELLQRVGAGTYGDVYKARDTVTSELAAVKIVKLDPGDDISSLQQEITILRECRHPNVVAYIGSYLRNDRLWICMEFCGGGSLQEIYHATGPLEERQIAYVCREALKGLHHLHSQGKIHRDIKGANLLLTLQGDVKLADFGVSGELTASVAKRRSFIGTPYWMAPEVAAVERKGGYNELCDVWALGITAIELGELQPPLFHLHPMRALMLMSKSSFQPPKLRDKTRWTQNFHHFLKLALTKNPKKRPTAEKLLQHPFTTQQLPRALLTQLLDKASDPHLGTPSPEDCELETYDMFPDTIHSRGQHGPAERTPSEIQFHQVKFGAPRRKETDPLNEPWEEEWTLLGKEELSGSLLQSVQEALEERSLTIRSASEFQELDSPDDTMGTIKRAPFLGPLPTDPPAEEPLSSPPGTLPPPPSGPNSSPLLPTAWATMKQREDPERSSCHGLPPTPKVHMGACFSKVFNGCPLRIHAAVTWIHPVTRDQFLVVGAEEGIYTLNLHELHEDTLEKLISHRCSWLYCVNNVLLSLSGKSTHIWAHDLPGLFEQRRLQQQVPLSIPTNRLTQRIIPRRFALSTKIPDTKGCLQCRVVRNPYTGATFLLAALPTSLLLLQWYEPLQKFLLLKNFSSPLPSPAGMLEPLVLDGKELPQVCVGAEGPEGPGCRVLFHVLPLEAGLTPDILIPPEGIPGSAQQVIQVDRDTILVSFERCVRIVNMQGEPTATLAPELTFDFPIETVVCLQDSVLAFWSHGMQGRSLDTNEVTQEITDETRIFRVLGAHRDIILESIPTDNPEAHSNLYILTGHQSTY
The note with it: at 0.1 µM.

For assay [19], the target named is T5, Mitogen-activated protein kinase kinase kinase kinase 2 (Homo sapiens). Particulars: at 1 µM.
Assay [20] has as its target Mitogen-activated protein kinase kinase kinase kinase 4 (Homo sapiens) (UniProt O95819). The note with it: at 0.1 µM.

Sequence of High affinity nerve growth factor receptor (Homo sapiens) (P04629 33-796 limits assumed): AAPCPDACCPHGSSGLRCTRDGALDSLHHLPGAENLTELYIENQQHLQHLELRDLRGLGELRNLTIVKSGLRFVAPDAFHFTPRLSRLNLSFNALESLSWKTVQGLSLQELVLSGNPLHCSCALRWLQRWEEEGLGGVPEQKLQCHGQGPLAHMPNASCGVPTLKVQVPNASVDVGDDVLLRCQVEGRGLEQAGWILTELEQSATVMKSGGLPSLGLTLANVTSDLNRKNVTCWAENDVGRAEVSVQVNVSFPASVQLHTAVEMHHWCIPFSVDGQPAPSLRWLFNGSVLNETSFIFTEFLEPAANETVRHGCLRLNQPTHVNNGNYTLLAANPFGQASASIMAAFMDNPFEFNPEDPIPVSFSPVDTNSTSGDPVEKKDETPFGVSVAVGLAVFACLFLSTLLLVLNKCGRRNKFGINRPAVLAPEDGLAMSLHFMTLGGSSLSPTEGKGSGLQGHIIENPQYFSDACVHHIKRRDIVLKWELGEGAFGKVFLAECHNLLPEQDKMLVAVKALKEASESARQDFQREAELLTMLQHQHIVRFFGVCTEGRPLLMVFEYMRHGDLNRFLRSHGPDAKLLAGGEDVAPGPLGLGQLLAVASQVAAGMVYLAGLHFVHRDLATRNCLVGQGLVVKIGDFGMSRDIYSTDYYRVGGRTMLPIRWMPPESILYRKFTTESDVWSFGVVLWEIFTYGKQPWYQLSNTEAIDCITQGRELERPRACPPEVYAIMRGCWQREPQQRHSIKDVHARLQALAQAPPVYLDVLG
Sequence of Mitogen-activated protein kinase kinase kinase kinase 4 (Homo sapiens) (O95819 2-1239 limits assumed): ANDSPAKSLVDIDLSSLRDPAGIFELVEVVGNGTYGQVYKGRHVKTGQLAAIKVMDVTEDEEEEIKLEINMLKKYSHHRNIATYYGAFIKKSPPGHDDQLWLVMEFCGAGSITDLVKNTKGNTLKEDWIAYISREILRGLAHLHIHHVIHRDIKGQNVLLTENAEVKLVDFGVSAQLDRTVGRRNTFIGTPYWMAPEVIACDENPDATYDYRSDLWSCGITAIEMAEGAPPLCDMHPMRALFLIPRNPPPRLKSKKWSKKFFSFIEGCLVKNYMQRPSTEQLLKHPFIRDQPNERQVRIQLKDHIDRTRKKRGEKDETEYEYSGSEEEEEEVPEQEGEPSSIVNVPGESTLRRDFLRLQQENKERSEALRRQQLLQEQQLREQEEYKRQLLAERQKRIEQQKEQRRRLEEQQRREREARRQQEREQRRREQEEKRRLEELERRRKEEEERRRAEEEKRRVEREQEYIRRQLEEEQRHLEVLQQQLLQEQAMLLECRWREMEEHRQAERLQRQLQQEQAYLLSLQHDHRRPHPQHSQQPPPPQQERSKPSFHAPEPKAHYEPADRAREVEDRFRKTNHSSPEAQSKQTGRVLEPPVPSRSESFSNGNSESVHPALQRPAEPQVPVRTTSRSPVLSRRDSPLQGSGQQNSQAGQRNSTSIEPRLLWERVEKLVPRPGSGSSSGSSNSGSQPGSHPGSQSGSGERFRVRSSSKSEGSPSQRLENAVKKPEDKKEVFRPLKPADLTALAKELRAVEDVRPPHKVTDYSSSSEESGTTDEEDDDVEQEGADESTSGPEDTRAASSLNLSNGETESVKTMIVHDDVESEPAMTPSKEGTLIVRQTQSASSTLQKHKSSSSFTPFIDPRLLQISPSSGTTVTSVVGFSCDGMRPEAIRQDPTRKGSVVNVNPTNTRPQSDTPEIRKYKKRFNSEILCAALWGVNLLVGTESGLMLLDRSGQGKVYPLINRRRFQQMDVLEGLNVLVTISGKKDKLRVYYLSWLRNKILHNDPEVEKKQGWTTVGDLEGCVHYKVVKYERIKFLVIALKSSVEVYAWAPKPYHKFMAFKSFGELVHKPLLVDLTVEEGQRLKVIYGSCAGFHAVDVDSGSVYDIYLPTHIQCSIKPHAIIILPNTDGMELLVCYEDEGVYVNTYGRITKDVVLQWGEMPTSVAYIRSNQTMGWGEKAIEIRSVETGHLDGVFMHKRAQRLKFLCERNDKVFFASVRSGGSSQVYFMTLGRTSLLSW
Sequence of Non-receptor tyrosine-protein kinase TYK2 (Homo sapiens) (P29597 whole entry): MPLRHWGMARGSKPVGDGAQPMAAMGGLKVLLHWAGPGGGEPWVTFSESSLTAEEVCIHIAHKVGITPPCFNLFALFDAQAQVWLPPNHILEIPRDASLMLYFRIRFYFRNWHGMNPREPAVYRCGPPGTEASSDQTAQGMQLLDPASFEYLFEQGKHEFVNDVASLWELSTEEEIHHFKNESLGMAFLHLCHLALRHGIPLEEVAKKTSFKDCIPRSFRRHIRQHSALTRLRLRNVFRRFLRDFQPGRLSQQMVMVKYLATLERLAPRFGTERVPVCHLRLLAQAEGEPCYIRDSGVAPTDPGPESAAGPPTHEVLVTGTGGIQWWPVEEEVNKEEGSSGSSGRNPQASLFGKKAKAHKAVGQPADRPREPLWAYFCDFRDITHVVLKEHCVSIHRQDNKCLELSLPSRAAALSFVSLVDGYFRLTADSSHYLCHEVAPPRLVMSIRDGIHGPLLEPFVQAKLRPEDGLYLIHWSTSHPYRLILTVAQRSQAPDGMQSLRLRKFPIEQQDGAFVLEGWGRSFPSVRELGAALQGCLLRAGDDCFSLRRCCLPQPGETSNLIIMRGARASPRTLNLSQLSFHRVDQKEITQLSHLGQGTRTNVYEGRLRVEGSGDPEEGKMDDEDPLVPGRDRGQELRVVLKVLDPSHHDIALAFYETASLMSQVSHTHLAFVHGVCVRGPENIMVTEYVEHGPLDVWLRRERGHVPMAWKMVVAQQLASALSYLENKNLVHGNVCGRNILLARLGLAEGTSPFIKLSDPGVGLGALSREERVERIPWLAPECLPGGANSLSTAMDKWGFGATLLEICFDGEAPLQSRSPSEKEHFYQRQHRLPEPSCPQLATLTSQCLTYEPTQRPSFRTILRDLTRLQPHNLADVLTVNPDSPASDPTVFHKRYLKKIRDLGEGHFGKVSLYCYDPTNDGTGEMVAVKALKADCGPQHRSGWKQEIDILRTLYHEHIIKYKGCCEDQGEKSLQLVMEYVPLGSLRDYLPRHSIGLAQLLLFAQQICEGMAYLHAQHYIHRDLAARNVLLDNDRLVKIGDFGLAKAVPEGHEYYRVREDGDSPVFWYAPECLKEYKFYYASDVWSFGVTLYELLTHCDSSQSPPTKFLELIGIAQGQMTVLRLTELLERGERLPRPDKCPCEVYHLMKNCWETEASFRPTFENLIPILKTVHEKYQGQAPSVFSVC
Sequence of NT-3 growth factor receptor (Homo sapiens) (Q16288 32-839 limits assumed): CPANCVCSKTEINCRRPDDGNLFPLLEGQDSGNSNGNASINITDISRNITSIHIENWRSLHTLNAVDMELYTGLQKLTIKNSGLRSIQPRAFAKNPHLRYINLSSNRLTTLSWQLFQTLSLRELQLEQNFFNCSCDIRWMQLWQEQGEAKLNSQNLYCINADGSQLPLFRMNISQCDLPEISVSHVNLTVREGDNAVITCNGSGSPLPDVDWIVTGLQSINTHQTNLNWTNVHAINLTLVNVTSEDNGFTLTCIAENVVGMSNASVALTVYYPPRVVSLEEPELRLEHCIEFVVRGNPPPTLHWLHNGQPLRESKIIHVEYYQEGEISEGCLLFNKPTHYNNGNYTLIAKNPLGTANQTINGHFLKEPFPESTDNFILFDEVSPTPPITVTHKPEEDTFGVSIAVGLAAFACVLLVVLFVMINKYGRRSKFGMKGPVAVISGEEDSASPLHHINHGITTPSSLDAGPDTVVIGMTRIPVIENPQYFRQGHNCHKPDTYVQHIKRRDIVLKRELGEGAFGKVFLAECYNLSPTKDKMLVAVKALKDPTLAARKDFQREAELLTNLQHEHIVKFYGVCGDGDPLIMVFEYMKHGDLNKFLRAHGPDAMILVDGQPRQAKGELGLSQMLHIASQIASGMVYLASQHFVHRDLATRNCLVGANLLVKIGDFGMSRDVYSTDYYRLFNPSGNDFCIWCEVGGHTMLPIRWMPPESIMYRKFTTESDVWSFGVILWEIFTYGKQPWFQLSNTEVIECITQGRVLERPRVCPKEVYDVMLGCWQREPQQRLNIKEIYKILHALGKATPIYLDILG
Sequence of BDNF/NT-3 growth factors receptor (Homo sapiens) (Q16620 32-822 limits assumed): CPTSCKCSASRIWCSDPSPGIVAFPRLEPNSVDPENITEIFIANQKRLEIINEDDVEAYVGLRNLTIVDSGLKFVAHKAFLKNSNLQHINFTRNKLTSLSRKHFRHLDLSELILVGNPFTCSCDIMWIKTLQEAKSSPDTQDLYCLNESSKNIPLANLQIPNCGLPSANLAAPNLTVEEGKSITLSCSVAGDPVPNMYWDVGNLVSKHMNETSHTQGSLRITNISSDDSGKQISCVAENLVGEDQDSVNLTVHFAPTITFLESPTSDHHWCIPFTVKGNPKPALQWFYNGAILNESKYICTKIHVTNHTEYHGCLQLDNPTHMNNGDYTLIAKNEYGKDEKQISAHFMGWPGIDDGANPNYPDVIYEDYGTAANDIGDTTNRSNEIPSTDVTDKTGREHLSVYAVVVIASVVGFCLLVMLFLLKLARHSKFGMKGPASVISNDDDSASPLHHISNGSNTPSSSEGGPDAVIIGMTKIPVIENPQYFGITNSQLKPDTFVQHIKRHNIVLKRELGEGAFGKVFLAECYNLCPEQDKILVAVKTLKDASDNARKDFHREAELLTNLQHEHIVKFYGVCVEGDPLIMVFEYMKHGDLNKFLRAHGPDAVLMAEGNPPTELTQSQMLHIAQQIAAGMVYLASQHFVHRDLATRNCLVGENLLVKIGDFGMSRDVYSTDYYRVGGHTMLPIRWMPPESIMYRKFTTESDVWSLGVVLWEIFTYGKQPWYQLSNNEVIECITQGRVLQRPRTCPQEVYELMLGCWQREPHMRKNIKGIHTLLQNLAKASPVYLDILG

Take `NC(=O)c1sc(-n2cnc3ccccc32)cc1OCc1ccccc1Br`: the inhibition (in general, the change of the read-out against control, counted positive when it falls) came out at 5.34% in assay [1]; 3.05% in assay [2]; 4.07% in assay [3]; 1.79% in assay [4]; 3.41% in assay [5]; 3.34% in assay [6]. Further, the inhibition in assay [7] was 5.57%; in assay [8], -1.33%; in assay [9], 13%; in assay [10], 3.86%; in assay [11] it was 4.39%; in assay [12], 4.16%. Further, the inhibition in [13] is 9.94%; in [14] it was 1.83%; in [15], 8.84%; in assay [16], 17.4%; in assay [17], 60.6%; in assay [18] it was 2.47%. Besides, the inhibition was found to be 8.46% in assay [19] and 4.11% in [20].

Consider `Cc1ccc2c(c1)/C(=N/Nc1ccc(S(N)(=O)=O)cc1)C(=O)N2`, for which the inhibition was 11.8% in [1]; 3.81% in assay [2]; 31.2% in assay [3]; 4.95% in assay [4]; 39.2% in assay [5]; 1.24% in [6]. Moreover, the inhibition in assay [7] was determined as 3.92%; in assay [8], 1.2%; in assay [9] it was 33.2%; in assay [10] it was 2.87%; in assay [11] it was 27.8%; in assay [12], 1.05%. Besides, the inhibition in assay [13] worked out at 7.36%; in assay [14] it was 1.16%; in assay [15] it was 23.6%; in [16], 0.32%; in [17], 3.53%; in [18], 1.01%. Further, the figures for the inhibition in assay [19] and in assay [20] were 4.98% and 27.3%, respectively.

Take `O=C(Nc1ccc(Oc2ccc3[nH]c(NC(=O)c4ccco4)nc3c2)cc1)Nc1cc(C(F)(F)F)ccc1F`: the inhibition in assay [1] is 85.5%; in assay [2], 27.8%; in assay [3] it was 73.9%; in assay [4], 30.8%; in assay [5] it was 89.6%; in [6], -1.98%. Further, the inhibition was -1.15% in assay [7]; 1.41% in assay [8]; 13.6% in assay [9]; -1.76% in [10]; 15.1% in assay [11]; 5.43% in assay [12]. In addition, the inhibition is 38.8% in assay [13]; 8.04% in [14]; 82.4% in assay [15]; 35.6% in assay [16]; 76.7% in [17]; 2.98% in assay [18]. Also, the inhibition in assay [19] was 28.9%; in [20], 0.47%.

`Cc1ccc(O)cc1Nc1ccnc2ccc(S(C)(=O)=O)cc12`: the inhibition stood at 2.38% in assay [1]; 3.22% in assay [2]; 5.52% in [3]; 6.41% in assay [4]; 7.31% in [5]; 81% in assay [6]. The inhibition is 83.8% in assay [7]; -1.89% in [8]; 10% in assay [9]; 1.96% in assay [10]; 6.17% in [11]; 2.16% in assay [12]. For the same compound, the inhibition in [13] was 5.99%; in [14], 0.93%; in assay [15] it was -0.69%; in assay [16] it was 8.9%; in assay [17], 36.7%; in assay [18] it was 5.18%. Further, the inhibition in [19] stood at 31%; in assay [20] it was 8.02%.

For `Cc1ccc(C(=O)NC2CC2)cc1-c1ccc2[nH]ncc2c1`, the inhibition in assay [1] was -1.16%; in assay [2] it was -1.91%; in [3], -0.53%; in [4], -1.71%; in assay [5], 0.33%; in assay [6] it was -2.22%. Moreover, the inhibition was 0.71% in assay [7]; 0.52% in [8]; -6.13% in assay [9]; -3.2% in [10]; -1.72% in [11]; -2.69% in assay [12]. In addition, the inhibition in [13] is -0.44%; in [14] it was -3.29%; in [15], 0.5%; in [16], -0.03%; in [17] it was -1.42%; in assay [18], -1.74%. Further, the inhibition is 5.05% in [19] and -2.51% in [20].

Take `CCS(=O)(=O)c1ccc(OC)c(Nc2nccc(N(C)c3ccc4c(C)n[nH]c4c3)n2)c1`: the inhibition amounted to 11.7% in assay [1]; 5.19% in assay [2]; 14.1% in assay [3]; 4.34% in [4]; 17.5% in [5]; 1.6% in assay [6]. In addition, the inhibition in assay [7] was 26.2%; in assay [8] it was -6.13%; in assay [9] it was 11.9%; in assay [10] it was 4.98%; in assay [11], 6.77%; in [12], 3.25%. The inhibition in assay [13] worked out at 7.33%; in assay [14], 6.61%; in [15] it was 28.2%; in assay [16], 43.4%; in assay [17], 83%; in assay [18], 0.17%. Besides, the results for the inhibition in assay [19] and in assay [20] were 12.7% and 4.51%, respectively.

Source of the values: ChEMBL document CHEMBL1961873, “Compounds: GSK PKIS; Assays: Nanosyn kinase panel” (2012).
